From PubChem
ALDH1A1 block: ALDH1A1 (human) enzyme inhibition; Purified ALDH1A1, NADH fluorescence, propionaldehyde substrate; Potency, µM (top dose mostly 75.3 µM), usual class: inhibitors; actives 7.3% (n = 220,000); AID 1030
HPGD inh: blocks human HPGD enzyme activity; P15428; purified HPGD, NADH fluorescence kinetic, PGE2 substrate; Potency, µM, actives largely listed as inhibitors; actives 4.3% (n = 150,000)
Target sequence (P15428 whole entry, looked up): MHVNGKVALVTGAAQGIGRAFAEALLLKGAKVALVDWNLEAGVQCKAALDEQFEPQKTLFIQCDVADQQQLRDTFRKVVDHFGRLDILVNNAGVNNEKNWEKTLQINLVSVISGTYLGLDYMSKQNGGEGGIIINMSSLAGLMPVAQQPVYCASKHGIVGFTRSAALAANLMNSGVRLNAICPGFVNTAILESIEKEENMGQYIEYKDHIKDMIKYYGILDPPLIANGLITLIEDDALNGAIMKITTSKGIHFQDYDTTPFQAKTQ
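20 nM HPGD preincubated 15 min at room temperature with compound in 50 mM Tris-HCl pH 8, 0.01% Tween 20. Started with 1 mM NAD+ and 30 uM prostaglandin E2; NADH fluorescence (360/450 nm) read 5 times over 30-s intervals, last minus first.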
LMNA splice mod: changes lamin A minigene splicing in HeLa cells; Potency, µM (doses to about 46.1 µM), most hits filed as inhibitors; actives 0.01% (n = 200,000); HeLa LMNA splicing GFP/RFP minigene ratio, 48 h; active = well fitted inhibition curve with a large enough effect in the signal ratio, with a control signal flat, not every such curve was filed as active; inconclusive = small, poorly fitted or top-dose-only effect, or effect the other way, or a change in a side signal; the % refers to the signal ratio
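Read-out is the ratio of GFP to DsRed2 object intensity, acquired by 488 nm laser-scanning cytometry on HeLa lamin A-EGFP minigene reporter cells. Compound incubation 48 hrs at 37 °C in Opti-MEM with 2% FBS; DMSO 0.5% final.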
PNC inhibitor: perinucleolar compartment assembly inhibition; PC3M PTB-GFP, PNC prevalence imaging, 16 h; active compounds read low; AID 2417; actives 3.1% (n = 140,000); activity change (PNC), negative = inhibition, % at 10 µM;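 active = readout at or below -70, meaning at least 70% loss of cells showing the perinucleolar compartment, a nuclear body marking cancer cells; inconclusive = readout between -30 and a set limit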
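PC3M cells stably expressing PTB-GFP, 750–1000 cells/well, treated 16 h at 37 °C with compound (23 nl of library stock), in duplicate. After paraformaldehyde fixation and Hoechst stain, imaged at 20x; PNC prevalence scored by image analysis.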
Luc counter: counter-screen: inhibitors of Kinase-Glo firefly luciferase | Potency, µM (doses to about 38.3 µM), most hits filed as inhibitors | Kinase-Glo luciferase, ATP luminescence, 8 min | actives 0.28% (n = 200,000) | AID 1379 | Q27757; active = well fitted inhibition curve with a large enough effect; inconclusive = small, poorly fitted or top-dose-only effect; also: nearly all actives have a fitted effect of over 60% in size
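Light output from Kinase-Glo luciferase with luciferin and 10 uM ATP in 50 mM imidazole pH 7.2, KCl, MgCl2, Tween 20, BSA; compound pin-delivered, 8-min ambient incubation, then luminescence read.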
Each line names hits and unclear results; the compound was inactive in the other large screens. Hits are enriched below; roughly 10% of the tested compounds scored in any of these assays. Unless noted, calls follow the shape of the dose curve; as a rule, active = well fitted inhibition curve with a large enough effect (not every such curve was filed as active); inconclusive = small, poorly fitted or top-dose-only effect, or another doubt; inactive = no such curve, though single readings can be large or run the other way.

COc1ccc(C(=O)Nc2nnc(S(=O)(=O)N(C)c3ccc(Cl)cc3)s2)cc1OC	none (no result: ALDH1A1 block, HPGD inh, PNC inhibitor, Luc counter)
Cc1cccc(/C=C2\CCC(=C3SCCCS3)C2=O)c1	ALDH1A1 block 8.9µM, Luc counter inconclusive
Cc1cccc(/C=c2\s/c(=C\C(=O)C(C)(C)C)[nH]c2=O)c1	LMNA splice mod inconclusive (no result: HPGD inh, Luc counter)
CCc1nc(N[C@@H](CC(C)C)C(=O)O)c2oc3ccccc3c2n1	ALDH1A1 block 0.89µM
Cc1ccc(-n2c(=O)c3c(c4cc(C)ccc4n3C)n(Cc3ccc(F)cc3)c2=O)cc1	none (no result: ALDH1A1 block, HPGD inh, PNC inhibitor, Luc counter)
CCCCn1c(=O)n(CC(O)c2ccccc2)c(=O)c2c1ncn2C1CCCC1 (stereo not drawn)	ALDH1A1 block 10µM
COC(=O)CSc1nnc(C)n1-c1cccc(OC)c1	PNC inhibitor -96
O=C(CSc1ccc(-c2ccco2)nn1)NC1CCCCC1	ALDH1A1 block 4µM (no result: HPGD inh, LMNA splice mod, PNC inhibitor)
COC(=O)c1cccc(N2C(=O)c3ccccc3S2(=O)=O)c1	HPGD inh 25µM
Cc1cc2c(cc(C(=O)OC(C(=O)NCc3ccco3)C(C)C)n2C)o1 (stereo not drawn)	ALDH1A1 block inconclusive, LMNA splice mod inconclusive
CCN(CC)c1ccc(C=Nc2ccccc2)c(O)c1	ALDH1A1 block 3.5µM
COC(=O)C1=C(C)NC(=S)NC1c1ccco1 (stereo not drawn)	ALDH1A1 block inconclusive (no result: HPGD inh, LMNA splice mod, PNC inhibitor)
CCC(C)NC(=O)C1CCC(=O)N(c2cc(OC)c(OC)c(OC)c2)C1c1ccc(OC)cc1 (stereo not drawn)	PNC inhibitor -100.0
CCOc1ccc(NC(=S)NNc2ccnc3cc(Cl)ccc23)cc1	ALDH1A1 block 3.2µM, LMNA splice mod inconclusive (no result: HPGD inh, PNC inhibitor)
O=c1c2c3nc4ccccc4nc3n(/N=C/c3ccco3)c2ncn1CCC1=CCCCC1	ALDH1A1 block 25µM, PNC inhibitor inconclusive
COc1ccc(S(=O)(=O)c2c(Nc3ccc(C)cc3)sc(C(=O)c3ccc4c(c3)OCO4)c2N)cc1	none (no result: ALDH1A1 block, HPGD inh, PNC inhibitor, Luc counter)
CCN(c1ccc(OC)cc1)S(=O)(=O)c1c(C(=O)N2CCCCCC2)c(C)n(C)c1C	none (no result: ALDH1A1 block, HPGD inh, PNC inhibitor, Luc counter)
CCOc1nc(OCC)nc(N2CCC(C)CC2)n1	ALDH1A1 block 10µM
OC[C@H]1NC[C@@H](O)[C@@H](O)[C@H]1O	ALDH1A1 block inconclusive (no result: LMNA splice mod, PNC inhibitor)
CC1=C(C(=O)OCC2CCCO2)C(c2cccc(O)c2)NC(=O)N1 (stereo not drawn)	none
CCCCc1ccc(/C=C(\C#N)C(N)=S)s1	ALDH1A1 block inconclusive (no result: HPGD inh, PNC inhibitor)
O=C(Cc1cccs1)Nc1nc2c(s1)CCCC2	ALDH1A1 block inconclusive, LMNA splice mod inconclusive, PNC inhibitor -113
O=C(NC1CCCC1)c1c[nH]c2ccc(F)cc2c1=O	ALDH1A1 block inconclusive
COc1ccc(C(=O)Nc2cc(C)on2)cc1	none
CC(=O)Nc1cc(CN2CCCCC2)c(O)c2ncccc12	none (no result: LMNA splice mod, PNC inhibitor)
CCOc1ccc(Cl)cc1S(=O)(=O)n1cnc2ccccc21	PNC inhibitor inconclusive
O=C1CCC(=O)N1c1ccccc1-c1ccccc1	PNC inhibitor inconclusive
S=C(NCc1ccco1)Nc1ccc(Cl)c(Cl)c1	ALDH1A1 block 25µM, HPGD inh 3.2µM, LMNA splice mod inconclusive
Cc1ccc(N(NC(=O)C(O)(c2ccccc2)c2ccccc2)C(=O)CCl)cc1	ALDH1A1 block inconclusive, HPGD inh 11µM
COc1ccc(C)cc1NC(=O)NCCn1nnc2cc(S(=O)(=O)N(C)C)ccc21	none (no result: ALDH1A1 block, HPGD inh, PNC inhibitor, Luc counter)
COc1ccc(CNC(=O)CCSCc2ccccc2C)cc1	ALDH1A1 block 4µM (no result: HPGD inh, LMNA splice mod, PNC inhibitor)
S=C(NCc1ccco1)Nc1cccc(Cl)c1	ALDH1A1 block inconclusive, HPGD inh 11µM, LMNA splice mod inconclusive
CN(Cc1ccco1)C(=O)c1c[nH]c2ccc(S(=O)(=O)Nc3ccc4c(c3)OCCO4)cc2c1=O	ALDH1A1 block 22µM, HPGD inh 18µM
Cc1ccc(C)c(OCCn2c(=O)c3c(ncn3C3CCCC3)n(Cc3ccccc3)c2=O)c1	LMNA splice mod inconclusive, PNC inhibitor -119
C1CCN2CC3CC(CN4CCCC[C@@H]34)C2C1 (stereo partly drawn)	none (no result: LMNA splice mod, PNC inhibitor)
O=C1N/C(=C/c2cccn2-c2ccccc2)C(=O)N1Cc1ccccc1F	ALDH1A1 block inconclusive
O=C(NC1CCCCC1)N1CCc2ccccc2C1	none (no result: HPGD inh, PNC inhibitor)
O=C(/C=C/c1cccc([N+](=O)[O-])c1)NCC1CCCO1 (stereo not drawn)	ALDH1A1 block 14.1µM, HPGD inh 6.31µM
O=[N+]([O-])c1cccc(NC(=S)NCCc2ccccc2)c1	HPGD inh 7.9µM, LMNA splice mod inconclusive
O=C(CO/N=C/c1ccccc1OC(F)F)NC1CCCCC1	HPGD inh 25µM
COc1ccc(-c2nnc(SCc3ccccc3F)o2)cc1	none
